PubChem BioAssay AID485270 (The Scripps Research Institute Molecular Screening Center, 2010)
Screen size: about 330,000 compounds; about 5,800 (1.8%) were called active. No stated cut-off is given here; in the data, active means inhibition mostly above about 38% (no sharp cut-off); inactive means mostly below about 40%. This excerpt belongs to a sample that is enriched for actives.

These compounds were tested against Orexin/Hypocretin receptor type 1 (Homo sapiens) (UniProt O43613) (assay: antagonists of human orexin 1 receptor (OX1R) (AID 485270;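 further: 0% = agonist challenge alone and 100% = reference antagonist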)). Conditions: OX1R-expressing cells, FRET antagonist read-out; at 6.6 µM; active compounds read high.
Orexin/Hypocretin receptor type 1 (Homo sapiens), sequence (O43613 whole entry, looked up): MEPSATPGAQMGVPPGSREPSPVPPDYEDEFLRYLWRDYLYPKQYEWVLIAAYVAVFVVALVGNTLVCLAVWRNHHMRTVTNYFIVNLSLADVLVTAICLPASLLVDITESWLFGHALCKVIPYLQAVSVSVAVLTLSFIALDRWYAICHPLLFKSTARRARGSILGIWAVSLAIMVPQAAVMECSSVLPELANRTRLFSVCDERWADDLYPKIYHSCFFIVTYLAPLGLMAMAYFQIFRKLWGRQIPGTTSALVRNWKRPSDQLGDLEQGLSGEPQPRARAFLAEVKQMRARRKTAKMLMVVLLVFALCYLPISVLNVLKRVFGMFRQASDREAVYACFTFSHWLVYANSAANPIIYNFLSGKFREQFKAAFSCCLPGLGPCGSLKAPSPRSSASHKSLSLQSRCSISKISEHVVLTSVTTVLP
In the case of `CC1(C)C[C@H]2C3=CCC4[C@@]5(C)CC[C@H](O)[C@](C)(CO)C5CC[C@@]4(C)[C@]3(C)C[C@@H](O)[C@@]2(CO)[C@@H](O)[C@@H]1O` (some centres undefined), the inhibition is reported as 6.35% (inactive). With `Cc1ccccc1-c1ccc(Nc2ccc(C(=O)N3CCOCC3)cc2)nn1` the inhibition was 20.7% (inactive). With `COc1ccc(S(=O)(=O)NC(C)c2ccccc2)cc1C(=O)N1CCCCC1` (centres undefined) the inhibition was 78.9% (active). With `COc1ccc(C(=O)NC2CCCc3c2cnn3-c2cccc(C)c2C)c(OC)n1` (centres undefined) the inhibition was 38.4% (inactive). With `CCOCN(C(=O)Cn1c(C(C)O)nc2ccccc21)c1c(C)cccc1CC` (centres undefined) the inhibition was 24% (inactive). For `COc1cccc(NC(=O)C2c3cc(OC)c(OC)cc3C(=O)N(C)C2c2cccnc2)c1` (centres undefined), the inhibition was 10.3% (inactive). `CC(C)=CCN1CCN(Cc2cc3ccccc3[nH]2)CC1CCO` (centres undefined) was tested, and the inhibition was 7.38% (inactive). `CC(C)OC(=O)c1c(NC(=O)c2ccco2)sc2c1CCCC2` was tested, and the inhibition was 12.4% (inactive). In the case of `COc1ccc2sc(-c3ccc(N(C)C)cc3)c(C#CCO)c2c1`, the inhibition is reported as 50.3% (active). With `CN1c2ccc(C=O)c3c(C=O)ccc(c23)N(C)C1(C)C` the inhibition was 38.9% (active). In the case of `O=c1c2cc(-c3ccccc3)sc2nc2n1N=C(c1cccs1)CS2`, the inhibition is reported as 49.2% (active). For `CSCCC(NC(=O)c1ccc(=O)n(C)n1)c1nc2ccccc2[nH]1` (centres undefined), the inhibition was 12.2% (inactive). In the case of `Cc1[nH]n(-c2ccccc2)c(=O)c1/C=N/NC(=O)c1ccoc1C`, the inhibition is reported as 17.4% (inactive). `CCC(C)(C)NC(=O)C(c1ccccn1)N(C(=O)c1csnn1)c1ccccc1` (centres undefined) was tested, and the inhibition was 6.1% (inactive). `CC(=O)N/N=C/c1cc2c(cc1[N+](=O)[O-])OCO2` was tested, and the inhibition was 98.3% (active). With `CCc1ccc(C2C(C#N)=C(N)Oc3n[nH]c(CC(=O)OC)c32)cc1` (centres undefined) the inhibition was 1.71% (inactive). With `O=C(Nc1cc(S(=O)(=O)N2CCOCC2)ccc1N1CCOCC1)c1c(F)cccc1Cl` the inhibition was 8.73% (inactive). `O=C(Nc1nnc(C2=COCCO2)o1)c1ccc([N+](=O)[O-])s1` was tested, and the inhibition was 88.5% (active). `CCC1C(=O)c2ccccc2N(C)C1=O` (centres undefined) was tested, and the inhibition was 17.9% (inactive). With `CC(=O)Nc1ccc(NC(=O)COC(=O)C2CCC(C(C)(C)C)CC2)cc1` (centres undefined) the inhibition was 7.49% (inactive). For `Cc1c(NC(=O)C(C)Oc2cccc(Cl)c2)c(=O)n(-c2ccccc2)n1C` (centres undefined), the inhibition was 16% (inactive). `COc1cc(OC)cc(-c2c(C#Cc3ccsc3)c3cc(-c4ccc(OC)cc4F)ccc3n2C)c1` was tested, and the inhibition was 9.29% (inactive). In the case of `CCOc1cc(/C=C(\C#N)c2nc(-c3cccs3)c(NC(C)=O)s2)ccc1O`, the inhibition is reported as 65.7% (active). For `COc1ccccc1N1CCN(C(=O)c2cc3c(-c4ccc(Cl)cc4)nn(C)c3s2)CC1`, the inhibition was 2.56% (inactive). With `CCCCOc1ccc(N(CC(=O)NC(C)C)C(=O)CCC(=O)Nc2ccccn2)cc1` the inhibition was 4.64% (inactive). For `Cc1cc(C)cc(NC(=O)C2CCCN2S(=O)(=O)c2cccc3cccnc23)c1` (centres undefined), the inhibition was 89.3% (active). `COC(=O)Cn1c(O)c(N=NC(=O)OC)c2ccccc21` was tested, and the inhibition was 41.9% (inactive). `O=C(Nc1cccc(NC(=O)c2cccc(F)c2)c1)c1ccccc1` was tested, and the inhibition was 16.8% (inactive). In the case of `N#CC(=C1SC=CS1)c1nc(-c2ccccc2)cs1`, the inhibition is reported as 105% (active). For `Cc1c(C(=O)OCC(=O)N(CCC#N)c2ccccc2)oc2c1ccc1ccccc12`, the inhibition was 60.1% (active). With `Cc1cc(C)c(C#N)c(SCc2ccccc2C(=O)O)n1` the inhibition was 27.5% (inactive). With `CC(O)CNCCOc1cccc(Oc2ccccc2)c1` (centres undefined) the inhibition was 3.22% (inactive). `CC(C)NC(=O)Nc1cccc2c1O[C@H](CN(C)S(=O)(=O)c1cccs1)[C@@H](C)CN([C@H](C)CO)C2=O` was tested, and the inhibition was -2.12% (inactive). For `COc1ccc(CCNC(=O)C(=O)NCC2CCCN2S(=O)(=O)c2cccs2)cc1OC` (centres undefined), the inhibition was 17.3% (inactive). `Cc1ccc(C(=O)NNC(=O)c2ccc3c(c2)OCCO3)cc1` was tested, and the inhibition was 8.1% (inactive). `CN(C)C(=O)CCc1ccc2c3c([nH]c2c1)[C@]1(C)[C@@H](C(=O)N2CCOCC2)C[C@H](CC(=O)NCCc2ccccn2)C(=O)N1CC3` was tested, and the inhibition was 8.14% (inactive). For `O=C(c1ccco1)N1CCN(C(=O)C2c3ccccc3Oc3ccccc32)CC1`, the inhibition was -0.85% (inactive). For `O=C(OCC(=O)N1CCCCCC1)c1ccc(Cl)nc1`, the inhibition was 9.15% (inactive). `CN(C)/C=C(/C(=O)c1ccc(Cl)c(Cl)c1)c1nnnn1-c1ccccc1` was tested, and the inhibition was 4.6% (inactive). In the case of `CN(CC(=O)O)C(=O)c1ccccc1`, the inhibition is reported as 11.7% (inactive). For `COc1ccc(S(=O)(=O)Nc2cccc3c2O[C@H](CN(C)S(=O)(=O)c2ccc(OC)cc2)[C@@H](C)CN([C@H](C)CO)C3=O)cc1`, the inhibition was -2.59% (inactive). With `O=C(NCC#CCSc1nnc(-c2cccc3ccccc23)o1)c1cccs1` the inhibition was 8.58% (inactive). `Oc1ccc(N=Cc2c(O)ccc3ccccc23)cc1` was tested, and the inhibition was 54.4% (active). In the case of `Oc1ccc(N=Nc2nccs2)c(O)c1`, the inhibition is reported as 58.9% (active). With `CS(=O)(=O)c1ccccc1C(=O)Nc1ccc2sccc2c1` the inhibition was 11.8% (inactive). With `Cc1c(C#N)c2ncn(CC#N)c(=O)c2n1-c1ccccc1` the inhibition was 16.1% (inactive). With `CC(NC(=O)c1ccccc1F)c1cccc2ccccc12` (centres undefined) the inhibition was 29.1% (inactive). In the case of `CCc1ccccc1NC(=O)c1ccc2snnc2c1`, the inhibition is reported as 19.6% (inactive). `COc1cc(SC)ccc1C(=O)NNC(=O)C1COc2ccccc2O1` (centres undefined) was tested, and the inhibition was 9.65% (inactive). With `Nc1nc(SCC(=O)Nc2ccc(Cl)c([N+](=O)[O-])c2)n[nH]1` the inhibition was 0.57% (inactive). In the case of `COc1ccccc1CNC(=O)c1ccc(Cl)c(S(=O)(=O)N2CCCC2)c1`, the inhibition is reported as 16.6% (inactive). For `CC(=O)c1ccc(NC(=O)CSc2nc3ccccc3c(=O)n2CCCN2CCOCC2)cc1`, the inhibition was 3.62% (inactive). `NC[C@H](Cc1ccccc1)NCCc1cc(C(F)(F)F)cc(C(F)(F)F)c1` was tested, and the inhibition was 4.07% (inactive). `CCNC(=S)N1CCN(S(=O)(=O)c2ccc(Cl)s2)CC1` was tested, and the inhibition was 13.3% (inactive). `COc1ccc(C)cc1NC(=O)CSc1cccc[n+]1[O-]` was tested, and the inhibition was -5.73% (inactive). `Cc1c(/C=N\NC(=O)c2cc3ccccc3o2)c2ccccc2n1C` was tested, and the inhibition was 89.7% (active). For `COc1ccc([N+](=O)[O-])cc1NC(=O)CCc1ccccc1`, the inhibition was 28.9% (inactive). In the case of `C=CCn1c(SCn2nnc3ccccc3c2=O)nnc1-c1ccc(Cl)cc1`, the inhibition is reported as 25% (inactive). In the case of `CCC(CO)Oc1cc(NC(=O)c2ccc(Cl)cc2)c2ncn(C(C)C)c2c1` (centres undefined), the inhibition is reported as 0.25% (inactive). In the case of `NCCN1CCN2C(=O)CN(C(=O)c3ccccc3)CC12` (centres undefined), the inhibition is reported as 6.95% (inactive). `COc1ccc(CNC(=O)CNC(=O)c2sc3ccccc3c2Cl)cc1OC` was tested, and the inhibition was 18.2% (inactive). For `CN=C1C=C/C(=N/N=c2\ccn(O)cc2C)C=C1C`, the inhibition was 58.6% (active). In the case of `CCn1c(=S)[nH]c2cc(S(=O)(=O)N3CCOCC3)ccc21`, the inhibition is reported as 8.76% (inactive). In the case of `CCOC(=O)CSC1=N/C(=C/c2ccc(-n3cncn3)cc2)C(=O)N1C(C)=O`, the inhibition is reported as 64.5% (active). `Cc1cc(NC(=O)CSc2nnc(-c3ccco3)n2N)no1` was tested, and the inhibition was 9.57% (inactive). With `COc1ccccc1N(CC(=O)N1CCCCC1)S(=O)(=O)c1ccccc1` the inhibition was 13.9% (inactive). For `COc1ccc(CN(C)C(=O)c2cc(-c3ccc(C)cc3C)nc3ccccc23)c(OC)c1OC`, the inhibition was 43.5% (active). In the case of `O=C(COC(=O)COc1cc(Cl)c(Cl)cc1Cl)NC1CC1`, the inhibition is reported as 6.97% (inactive). For `CCN(CC)CCN1C(=O)C(=O)/C(=C(/O)c2ccc(OC)c(OC)c2)C1c1ccccn1` (centres undefined), the inhibition was 51.5% (active). For `COc1cc2ccccc2cc1C(=O)Nc1ccncc1`, the inhibition was 17.8% (inactive). In the case of `O=C1c2cccc3cccc(c23)C(=O)N1CCCCCc1n[nH]c(=S)o1`, the inhibition is reported as 47.3% (inactive). `C/C=C/c1ccc(OCC(=O)NNC(=O)CN(C)S(=O)(=O)c2ccc(C)cc2)c(OC)c1` was tested, and the inhibition was 0.57% (inactive). For `Cc1nnc2n1N=C(c1ccccc1)CS2`, the inhibition was -1.51% (inactive). In the case of `Cc1ccc(NC(=O)CSc2nnc(-c3cnccn3)n2Cc2ccco2)cc1C`, the inhibition is reported as 18.9% (inactive). In the case of `O=C1NC(Cc2ccc(O)cc2)c2nc3ccc(Cl)cc3c(=O)n2-c2ccccc21` (centres undefined), the inhibition is reported as 6.78% (inactive). For `Cc1ccc(S(=O)(=O)N2CCN(C(=O)CN3C(=O)NC(C)(c4ccc(Cl)cc4)C3=O)CC2)c(C)c1` (centres undefined), the inhibition was 4.7% (inactive). In the case of `COc1cccc(-c2sc3ccc(OC)cc3c2-c2ccc(OCCN3CCCCC3)cc2)c1`, the inhibition is reported as 3.65% (inactive). `Cc1cc(C)nc(NC(=O)Nc2ccccc2C(F)(F)F)n1` was tested, and the inhibition was 19.6% (inactive). For `O=C1CC2(CCCC2)C(=O)N1CN1CCN(S(=O)(=O)c2ccc(F)cc2F)CC1`, the inhibition was 6.49% (inactive). With `COc1ccc2sc(-c3ccc(S(C)(=O)=O)cc3)c(C#Cc3cncn3C)c2c1` the inhibition was 6.52% (inactive). In the case of `Cc1cc(NC(=O)CSc2nccn2-c2ccc([N+](=O)[O-])cc2)no1`, the inhibition is reported as 70.4% (active). With `Cc1ccc(C(=O)NCC(=O)NC2CC2)cc1` the inhibition was -0.69% (inactive). With `O=C(COC(=O)CN1C(=O)C2CCCCC2C1=O)Nc1ccc(F)c(F)c1F` (centres undefined) the inhibition was 0.98% (inactive). With `O=C(NCCC(=O)N1O[C@@H]2C=C[C@H]1C2)OCC1c2ccccc2-c2ccccc21` the inhibition was 7.51% (inactive). For `COc1ccc(C(=O)c2c(C)oc3cc([N+](=O)[O-])c(O)c([N+](=O)[O-])c23)cc1`, the inhibition was 30.6% (inactive). For `CCC(CO)Oc1cc(NCc2ccccc2)c2ncn(C3CCCC3)c2c1` (centres undefined), the inhibition was 12.8% (inactive). In the case of `COc1cccc(/C=N/Nc2cc(C)nc(-c3ccccc3O)n2)c1O`, the inhibition is reported as 107% (active). In the case of `Cc1c(NC(=S)Nc2ccccc2)c(=O)n(-c2ccccc2)n1C`, the inhibition is reported as 6.12% (inactive). In the case of `CC(=O)Oc1ccc(C(C)=O)c2c1OCCO2`, the inhibition is reported as 88.7% (active).
